Tgondii IFNg – T. gondii growth inhibition under IFN-gamma; actives 3.8% (n = 69,000); AID 1259416; activity change, negative = inhibition, % (concentration not given with the values); Toxoplasma gondii growth in IFN-gamma-treated host cells; active compounds read low; in the data active = activity change below about -70%, passing the limit was not always enough;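 note: host cells are HeLa cells infected with Toxoplasma gondii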
* hit, by the source's call; i = inactive; ! = not confirmed by another sample. This excerpt belongs to a sample that is enriched for hits.

SMILES	Tgondii IFNg
COc1cccc(-c2cccc(CN(C)Cc3cc(C)[nH]n3)c2)c1	-82.5*
Cc1c(F)cccc1NC(=O)Cn1ncc2c(N3CCCC3)ncnc21	17.6
Cc1cccc(CN2C(=O)CCC23CCN(C(=O)C2CCOC2)CC3)c1 (configuration not stated)	3.8
O=C(NCCc1csc(-c2ccc(F)cc2)n1)c1ccccc1F	-69.7
OC(COc1ccc(F)cc1)(c1ccc(Cl)cc1)c1ccc(Cl)cc1	-98.7*
O=C(COc1ccccc1F)NCCc1csc(-c2ccc(F)cc2)n1	7.1
Cc1nc2sc(C(=O)NCCCOc3ccccc3C)c(C)c2c(=O)[nH]1	-17.3
O=C(c1cnccn1)N1CCC2(CC(=O)N(c3ccccc3)C2)C1 (configuration not stated)	-27.0
CCOC[C@@H]1CCC[C@]12CN(C(=O)c1ccno1)CCO2	7.1
Cc1nn(C)c(C)c1CNC(=O)Nc1csc2ccccc12	-64.2
Cc1ccc(S(=O)(=O)Nc2ccc3c(c2)C(=O)N([C@@H](C)CO)C[C@@H](C)[C@H](CN(C)S(=O)(=O)c2cccs2)OCCCC[C@H](C)O3)cc1	-58.6
COC(=O)c1cnc(SCC(=O)Nc2cccc(Cl)c2)n1C	34.3
CC(C)(C)CC(C)(C)c1ccc(O)c(-n2nc3ccccc3n2)c1	-4.5
O=C(c1cc(COc2ccccc2)[nH]n1)N(Cc1ccsc1)C1CC1	-18.9
COc1cccc(OC)c1C(=O)NCCc1csc(-c2cccc(F)c2)n1	38.2
Cc1cccc(-c2nc(C)c(CCNS(=O)(=O)c3ccc(-c4ccccc4)cc3)s2)c1	-83.9*
O=C(CCC(=O)NC1CCCCCC1)NCc1cccc2[nH]ccc12	4.5
CNC(=O)c1ccccc1Sc1ccc2c(/C=C/c3ccccn3)n[nH]c2c1	-75.3*!
COc1ccc(OC(=O)c2cc(S(=O)(=O)N(C)Cc3ccccc3)cs2)cc1	-65.9
COc1ccc(S(=O)(=O)Nc2ccc3c(c2)C(=O)N([C@@H](C)CO)C[C@@H](C)[C@@H](CN(C)C(=O)Nc2c(C)noc2C)OCCCC[C@H](C)O3)cc1	-77.9*
CCc1ccccc1NC(=O)C(=O)NCCc1csc(-c2ccc(Cl)cc2)n1	-10.4
CC(C)CN1C(=O)CCC12CCC(NC(=O)c1cnccn1)CC2 (configuration not stated)	-2.3
CCC(CC)C(=O)Nc1c[nH]c(=O)[nH]c1=O	-6.8
CCNC(=S)NC12CC3CC(CC(C3)C1)C2	2.4
N#Cc1ccc(-c2ccc3c(c2)[C@H]2[C@H](CCN2C(=O)C2CCCCC2)[C@@H](CO)N3)cc1	-62.6
SMILES	Tgondii IFNg
CCOc1ccc(-c2nc(Cn3nnc(C(=O)Nc4cccc(C(F)(F)F)c4)c3C)c(C)o2)cc1	125.2
Cc1ccc(C(=O)Nc2c(C(=O)N3CCN(c4ccccn4)CC3)[nH]c3ccccc23)cc1	-14.1
CC(C(=O)N(C)C)N(C)Cc1cc(C(C)(C)C)ccc1O (configuration not stated)	-30.1
COc1ccc(C2NC(C(=O)O)Cc3c2[nH]c2ccccc32)c(OC)c1OC (configuration not stated)	-12.3
CCn1c(SCc2nc(-c3cccc(C)c3)oc2C)nc2c(=O)[nH]cnc21	93.4
COc1ccccc1CCC(=O)N1CCC2(CC1)Nc1cccnc1NC2=NC1CCCC1	9.5
CCCCC1CCCN1C(=O)c1sc(N)nc1CC (configuration not stated)	-1.6
C[C@@H]1CN([C@@H](C)CO)S(=O)(=O)c2ccc(C#Cc3ccccc3F)cc2O[C@@H]1CN(C)C(=O)Cc1cccnc1	-8.4
Cc1cc(N(C)Cc2cc(C(C)(C)C)n[nH]2)nc(-c2cccnc2)n1	-47.4
CCn1c(-c2cc(NC(=O)c3cccnc3)n[nH]2)cc2ccccc21	-105.5*
S=C(NCc1ccccc1)Nc1ccc(Br)cc1	66.4
CC(C)(C)c1ccc2[nH]c3c(c2c1)CCCC3=O	-84.5*
CCC1=NC2(CCN(C(=O)C(CC)N3Cc4ccccc4C3=O)CC2)C(=O)N1 (configuration not stated)	-35.6
CCc1ccc2c(c1)cc(S(=O)(=O)c1ccccc1)c(=O)n2CC(=O)NCCCOC	0.7
Cc1cc(=O)c2cc(Cl)ccc2s1	58.7
Cc1cnn(CC(=O)N2CCCC(c3cnccn3)C2)c1 (configuration not stated)	11.3
C=CCc1c(C)nc(SC)nc1Nc1ccc(C(=O)O)cc1	-6.9
CCOC(=O)c1nn(CCCc2ccccc2)c2c1CN(C(=O)Cn1nc3ccccc3n1)CC2	-19.9
COc1cc(C)nc(OCCNC(=O)COc2ccc(Cl)cc2C)n1	-7.7
O=S(=O)(NCCc1csc(-c2ccc(Cl)cc2)n1)c1cc(F)ccc1F	-6.4
O=C(N/C=C/c1ccsc1)Sc1cc(C(F)(F)F)cc(C(F)(F)F)c1	48.1
Cc1cc(C(=O)N(C)Cc2c(C)noc2C)c2cccc(C)c2n1	-0.8
CCn1cc(CN2CCC(O)(c3cccc(C(F)(F)F)c3)CC2)cn1	-48.1
CCOC(=O)c1ccc(NC(=O)NCC(c2cccnc2)c2cn(CC)c3ccccc23)cc1 (configuration not stated)	-101.8*
Cc1cc(C(F)(F)F)nc(CCNC(=O)c2c(O)cccc2O)n1	-1.6
SMILES	Tgondii IFNg
COc1cccc(-c2nc(C)c(-c3ccc(SCc4ccncc4)nn3)s2)c1	1.2
CNC(=O)C(C)N(C)Cc1nc2ccccc2n1CC(C)C (configuration not stated)	32.6
COc1ccc(C)cc1-n1c(SCC(=O)O)nnc1C(C)OC (configuration not stated)	18.6
O=C1Cc2cc(-c3cccc(-n4cccn4)c3)ccc2N1	-92.9*
COc1cccc2c1OCC(C(=O)N(C)Cc1snnc1C)C2 (configuration not stated)	-12.4
Cc1ccc(-c2csc(-c3cccn3CC(=O)NCCCN3CCCC(C)C3)n2)cc1 (configuration not stated)	-33.0
Cn1cc(-c2cc3n(n2)CCC(=O)N3CC(=O)NCc2ccccn2)c2ccccc21	72.0
Cc1ccc(NC(=O)N2CCC(c3nc(C(=O)N(C)C)c(C)o3)CC2)cc1C	-33.1
Cc1oc(-c2ccccc2Cl)nc1CSc1nc2c(=O)[nH]cnc2n1CC1CCCO1 (configuration not stated)	-0.4
COCc1ccc(C(=O)NC2CCCc3c2cnn3C)o1 (configuration not stated)	-10.2
CC(C)c1ccc(NC(=O)CSc2nccc(-c3csc(-c4ccccc4)n3)n2)cc1	-21.9
COc1ccc(C(CC(=O)c2ccc3ccccc3c2)C(=O)c2ccc(F)cc2)cc1 (configuration not stated)	-55.5
Cc1cnc(C)c(-c2cc(N)nc3[nH]ccc23)n1	195.9
Cc1cccc2cc(CN(Cc3ccccc3)C(=O)Nc3ccc(F)cc3)c(=O)[nH]c12	-104.1*
O=C(CN1C(=O)c2cccc3cccc(c23)C1=O)OCCCc1ccncc1	-73.4*
CC1=C(C(=O)Nc2ccc(F)cc2C)C2(CCN(S(C)(=O)=O)CC2)OC1=O	33.2
CCN(CC)CC1CN(c2ncccn2)Cc2nccn2C1 (configuration not stated)	15.0
Cc1cccc(-c2nc(C)c(CCNS(=O)(=O)c3ccc(I)cc3)s2)c1	i
Cc1ncc(S(=O)(=O)N2CCN(C(=O)c3cccnc3)CC2)c(-c2ccccn2)n1	74.2
CCN1c2cc(C)ccc2-n2cccc2C12CCN(C(=O)Nc1cc(Cl)ccc1OC)CC2	-115.5*
O=C(N1CCOC(CCCc2ccccc2)C1)C1(Cn2cccn2)CC1 (configuration not stated)	-2.8
COc1ccccc1C1(O)CCN(CCCn2c3ccccc3c3ccccc32)CC1	-76.9*!
COc1cc(OC)c(NS(=O)(=O)c2ccc(F)cc2)cc1NC(C)=O	42.0
CCCc1cc(C(=O)Nc2cnn(Cc3ccc(F)cc3)c2)n[nH]1	-90.2*
